An excerpt weighted towards active compounds, which were near 6% of everything screened.
Tau fluor cs: Counterscreen qHTS for Inhibitors of Tau Fibril Formation, Fluorescence Polarization | tau K18 P301L Alexa594 fluorescence, heparin fibrillization | Potency, µM (top dose mostly 57.7 µM), for the others: top-dose activity change, negative = decrease | hit rate 0.93% among 280,000 | AID 1463, 2008; also: nearly all actives have a fitted effect of over 55% in size
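Human tau K18 P301L (15 uM unlabeled, 0.24 uM Alexa 594-labeled) in 100 mM sodium acetate pH 7 with 20 uM heparin, 6 hr at 37 C. ThT 30 uM added, 1 hr ambient; Alexa 594 FP and total fluorescence read at 555/632 nm.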
Sfp inh: qHTS Assay for Inhibitors of Bacillus subtilis Sfp phosphopantetheinyl transferase (PPTase); 4'-phosphopantetheinyl transferase ffp (Bacillus subtilis), Q9F4F7; Biochemical Sfp PPTase activity, qHTS; Potency, µM, for the others: largest response in the series, negative = inhibition, usual class: inhibitors; hit rate 3.5% among 310,000; AID 1490, 2009;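 also: the enzyme is Sfp with the accession as filed and its product quenches rhodamine fluorescence; 0% = enzyme reaction without inhibitor and -100% = no enzyme wells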
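Compounds were incubated with enzyme (final 15 nM) for 15 min at room temperature before substrate addition started the reaction. Fluorescence at 525 nm excitation, 598 nm emission was recorded immediately and after 30 minutes.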
VDR inhibitor: Inhibitors of the vitamin D receptor (VDR): qHTS. Vitamin D3 receptor (Homo sapiens), P11473. VDR-SRC2-3 peptide fluorescence polarization, 2 h. Potency, µM, inactives show max response, negative = inhibition, hits mostly inhibitors. hit rate 0.93% among 400,000. AID 504847, 2011
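Measured by FP: displacement of SRC2-3 coactivator peptide from VDR by library compounds, following a two-hour ambient incubation.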
PLK1 PBD block: qHTS for Inhibitors of PLK1-PDB (polo-like kinase 1 - polo-box domain): Primary Screen; Plk1 PBD binding of FITC phosphopeptide, fluorescence polarization; Potency, µM, for the others: max response, negative = inhibition, hits mostly inhibitors; hit rate 2.8% among 360,000; AID 720504, 2013; also: series mostly up to about 57 µM; nearly all actives have a fitted effect of over 65% in size
Tau FP inhib: qHTS for Inhibitors of Tau Fibril Formation, Fluorescence Polarization | Potency, µM (series often up to 57.7 µM), for the others: at the highest dose activity, negative = inhibition, most hits filed as inhibitors | K18 P301L tau heparin fibrillization, Alexa594 FP, 6 h | hit rate 0.39% among 280,000 | Microtubule-associated protein tau (Homo sapiens), P10636; also: nearly all actives have a fitted effect of over 55% in size
Target sequence (P10636 561-689 P618L limits assumed): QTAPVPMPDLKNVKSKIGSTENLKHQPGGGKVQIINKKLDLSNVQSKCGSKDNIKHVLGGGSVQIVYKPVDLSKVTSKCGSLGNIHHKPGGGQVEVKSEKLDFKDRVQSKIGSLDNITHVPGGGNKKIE
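Read-out: fluorescence polarization of Alexa 594-labeled tau (0.24 uM), 555 nm excitation, 632 nm emission. Mixtures held 15 uM unlabeled K18 P301L, compound and 20 uM heparin, pH 7 acetate buffer, incubated 6 hr at 37 C.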
Tau ThT inhib: qHTS for Inhibitors of Tau Fibril Formation, Thioflavin T Binding. recombinant tau K18 P301L (four-repeat tau fragment), heparin-induced fibrillization, ThT fluorescence. AID 1460, 2008. Microtubule-associated protein tau (Homo sapiens), P10636. Potency, µM (highest dose often 57.4 µM), for inactives: at the highest dose activity, negative = inhibition, most hits filed as inhibitors. hit rate 2.1% among 270,000; also: nearly all actives have a fitted effect of over 55% in size
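In this qHTS, human K18 P301L tau is incubated with compound and heparin for 6 hr at 37 C, and Thioflavin T fluorescence then reports fibril load.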
* = called active by the depositor; ? = inconclusive; / = no result given; [ ] = dose if it differs, or a comment. Calls follow the shape of the dose curve; as a rule, active = well fitted curve in the direction sought with a large enough effect; inconclusive = small, poorly fitted or top-dose-only effect, or another doubt; inactive = no such curve, though single readings can be large; an effect the other way counts as inactive or inconclusive. Unless noted, % is scaled to controls: 0 for no effect and ±100 for the full control effect; potency is read from the fitted curve at half-maximal effect.

SMILES | Tau fluor cs | Sfp inh | VDR inhibitor | PLK1 PBD block | Tau FP inhib | Tau ThT inhib
COc1ccccc1-c1nn2c(C3COc4ccccc4O3)nnc2s1 (stereo not drawn) | -12% | 20µM* | 71µM* | 12µM* | -14% | ?
CCOC(=O)c1c(-c2ccc(C)cc2)csc1NC(=O)c1cc(=O)c2cc(C)ccc2o1 | -24% | / | 28µM* | / | ? | 25µM*
Cc1ccc(/C=N/n2c(-c3cccs3)n[nH]c2=S)cc1 | -15% | -18% | 2% | ? | 4% | -16%
O=C(O)CSc1cc(C(=O)c2cc(F)ccc2O)cn2c(=O)c3c(-c4ccccc4)csc3nc12 | -25% | -20% | -14% | ? | -13% | 28µM*
COCCNC(=S)c1ccc(Br)cc1 | -9% | 45µM* | ? | 11µM* | -5% | ?
CCCCN(CC)C(=O)CSc1c2c(nc3ccc(Cl)cc13)CCCC2 | -9% | / | ? | / | 0% | ?
CCN(CC)C(=O)C1=C(C)N(Cc2ccccc2)C(=O)C(CC(=O)NC2CC2)C1 (stereo not drawn) | / | / | / | -28% | / | /
O=c1c(C(c2ccc(Br)cc2)c2c(O)nc3n(c2=O)CCS3)c(O)nc2n1CCS2 | -20% | 17% | ? | 15µM* | ? | ?
O=C(CCn1cnc2onc(-c3ccc(F)cc3)c2c1=O)Nc1cccc(C(F)(F)F)c1 | ? | / | 13% | / | 22µM* | 14%
COC(=O)C1=C(C)NC=C([N+](=O)[O-])C1c1ccc(OC)cc1 (stereo not drawn) | -18% | 14µM* | -10% | 3% | -11% | ?
CCOc1cc(S(=O)(=O)NCc2cccs2)ccc1Cl | -9% | 16% | 2% | 27µM* | 1% | -1%
CC1=C(C(=O)N(C)C)CC(CC(=O)NCCCCc2ccccc2)C(=O)N1Cc1ccc(C(C)(C)C)cc1 (stereo not drawn) | / | / | / | -5% | / | /
CCN(CC)c1ccc(/C=C(\C#N)C(N)=S)cc1 | ? | ? | 1% | 33% | -2% | 4.5µM*
Cc1ccc(CN2CCNC(=O)C2CC(=O)N(C)CCc2ccccc2)cc1 (stereo not drawn) | 1% | 19% | -3% | -11% | -5% | -1%
Nc1nc(C2CC2)c(Sc2sc(N)nc2C2CC2)s1 | ? | -21% | -26% | ? | -8% | 18µM*
O=C(CCn1cnc2onc(-c3ccc(F)cc3)c2c1=O)Nc1ccc(F)c(Cl)c1 | ? | / | 17% | / | 28µM* | 18%
CCCCn1nnnc1C(c1cc2ccccc2o1)N1CCN(C(=O)OCC)CC1 (stereo not drawn) | / | / | / | -7% | / | /
CC[n+]1c(/C=C/N(C)c2ccccc2)n(-c2ccccc2)c2ccc(-c3nc4ccccc4s3)cc21 | / | 45µM* | 4% | -4% | / | /
CNc1ccccc(C(=O)/C=C/c2ccccc2OC)c1=O | ? | 32µM* | ? | -22% | ? | 16µM*
Cc1n[nH]c(C)c1S(=O)(=O)N1CCCC(C(=O)NC2CCCCC2)C1 (stereo not drawn) | 10% | 6% | 1% | -9% | -2% | 2%
COc1cccc(OC)c1C(=O)NCCSC1CCCCC1 | -5% | 17% | ? | 27µM* | 5% | 6%
CCOC(=O)N1CCc2c(sc3c2c(=O)n(-c2ccc(CC)cc2)c(=O)n3Cc2ccc(F)cc2Cl)C1 | -3% | / | 1% | / | 1% | -6%
CCOC(=O)C1=C(C)N=c2s/c(=C/c3ccc(OCC(=O)O)cc3)c(=O)n2C1c1ccc(F)cc1 (stereo not drawn) | / | 79µM* | 71µM* | ? | / | /
Oc1nc(-c2ccc(Br)cc2)n2ccncc12 | -7% | 56µM* | -15% | -16% | -4% | ?
CC1(C)OC(=O)C(=Cc2ccc[nH]2)C(=O)O1 | -9% | 12% | -9% | -12% | -5% | -8%
